# Bioassay records as filed in PubChem.
# EphB4 ephrin blk: antagonists of human EphB4-ephrin-B2 interaction; P54760; EphB4 LBD / TNYL-RAW-Alexa532 peptide, fluorescence polarization; inhibition, % at 7 µM; 97,000 tested, 0.15% active; AID 720;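 active means inhibition above the screen-wide mean inhibition plus 3 SD, cut at about 15% in these data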;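 further: 0% = DMSO wells and 100% = excess unlabeled TNYL-RAW peptide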
# CYP2C19 inh: inhibitors of human CYP2C19 | inhibition, % at 5 µM | P33261 | CYP2C19 Supersomes, luciferin-H EGE luminescence, 30 min | 96,000 tested, 21% active;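 active means CYP2C19 inhibition above a set limit at 5 µM in the primary screen, cut at about 50% in these data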;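 further: plate controls were negative control wells for no effect and 2.5 mM tranylcypromine positive control for full effect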
# CYP2C9 act: increases human cytochrome P450 2C9 activity | P11712 | recombinant CYP2C9, luciferin-H conversion, luminescence; stronger effect = higher value; factor 1 = untreated enzyme, 0 = blocked | activation factor at 5 µM | 96,000 tested, 1.4% active | AID 1024;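 active means activation factor of 2 or more for CYP2C9 at a 5 µM dose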;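 further: 0 = sulfaphenazole-blocked wells and 1 = vehicle-only wells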
# Target sequence (P11712 whole entry, looked up): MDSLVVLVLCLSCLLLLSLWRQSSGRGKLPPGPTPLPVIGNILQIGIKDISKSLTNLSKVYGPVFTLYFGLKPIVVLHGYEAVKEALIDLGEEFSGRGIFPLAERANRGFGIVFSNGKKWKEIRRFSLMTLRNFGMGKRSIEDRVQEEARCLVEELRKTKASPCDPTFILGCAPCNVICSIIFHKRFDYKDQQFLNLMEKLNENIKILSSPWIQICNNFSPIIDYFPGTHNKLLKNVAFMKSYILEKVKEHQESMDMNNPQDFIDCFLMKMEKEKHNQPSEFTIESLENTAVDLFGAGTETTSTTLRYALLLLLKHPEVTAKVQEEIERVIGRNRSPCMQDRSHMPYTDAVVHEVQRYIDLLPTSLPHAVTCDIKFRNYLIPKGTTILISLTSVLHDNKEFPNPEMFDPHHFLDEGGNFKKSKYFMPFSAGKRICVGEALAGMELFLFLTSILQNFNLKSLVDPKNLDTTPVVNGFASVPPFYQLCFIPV
# CYP2C9 inhib: blocks human cytochrome P450 2C9; P11712; CYP2C9 Supersomes, luciferin-H conversion, luminescence; inhibition, % at 5 µM; 96,000 tested, 20% active; AID 777;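 active means blocking of liver enzyme CYP2C9 beyond about 50% at 5 µM, limit read from the data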
# CYP2C19 activ: increases human CYP2C19 enzyme activity. P33261. recombinant CYP2C19, luciferin-H EGE luminescence; stronger effect = higher value; 0 = fully inhibited enzyme, 1 = untreated enzyme. activation factor at 5 µM. 96,000 tested, under 10 active. AID 1025;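 active means activation factor of at least 2 at 5 µM in the primary screen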;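 further: 0 = wells with 2.5 mM tranylcypromine and 1 = vehicle-only wells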
# * = called active by the depositor; / = no result shown. Hits are enriched below; roughly 27% of the tested compounds scored in any of these assays.
SMILES,EphB4 ephrin blk,CYP2C19 inh,CYP2C9 act,CYP2C9 inhib,CYP2C19 activ
Cn1cccc1C1NC(=O)c2c(sc3c2CCC(C(C)(C)C)C3)N1 (stereo not given),-10.4,0.5,0.9,5.7,1
O=S(=O)(c1ccccc1)N1CCN(S(=O)(=O)c2ccccc2)C1,-6.4,93.9*,0.3,66.9*,0.1
CCSc1nnc(NC(=O)C(C(F)(F)F)C(F)(F)F)s1,4.7,-4.3,0.8,18.1,1
COc1ccc2c(CC(=O)OCC(=O)Nc3ccc4c(c3)OCO4)coc2c1,/,16.0,0.6,37.7,0.8
Cc1cc2nc(-c3cccc(NC(=O)c4ccc(Br)o4)c3C)oc2cc1C,1.2,19.2,0.5,50.3*,0.8
CC(CC(=O)Nc1ccc2c(c1)OCCO2)c1ccccc1 (stereo not given),-4.6,52.0*,0.6,41.8,0.5
CCCCCn1c(SCC(=O)OCC)nc2cc(C(=O)NCc3ccco3)ccc2c1=O,7.6,41.7,0.7,33.5,0.6
COc1ccc(N2CCN(C(CNC(=O)c3cccc(Cl)c3)c3cccnc3)CC2)cc1 (stereo not given),-6.0,33.8,0.4,55.5*,0.7
CN1C(=O)SC(Nc2ccccc2)C1=O (stereo not given),7.1,/,/,/,/
Cc1cc(/C=N/n2cnnc2)c(C)n1-c1cccc(Cl)c1,5.6,99.4*,0,95.2*,0
COc1ccc(-c2nc(C#N)c(NCCc3ccccc3)o2)cc1OC,-8.3,80.5*,0.1,92.8*,0.2
CCCC(=O)N1CCN(c2ccc(NC(=O)c3sc4ccccc4c3Cl)cc2)CC1,-9.1,14.8,1,-1.0,0.9
CCCCN(CCCC)S(=O)(=O)c1ccc(SCC(=O)OCC)c([N+](=O)[O-])c1,6.0,32.0,0.3,66.9*,0.7
Cc1noc(/C=C/c2ccco2)c1S(=O)(=O)N1CCC(C(=O)NCc2ccco2)CC1,-4.3,3.7,0.8,21.4,1
O=C1c2ccccc2C(Nc2ccc(S(=O)(=O)N3CCOCC3)cc2)N1c1ccccn1 (stereo not given),-4.5,34.1,0.2,77.2*,0.7
CCc1ccc2c(c1)c1nc(C)sc1n2CC,5.5,48.7,0.6,41.7,0.5
COc1ccc(NC(=O)C(=O)N/N=C/c2cccnc2)c(OC)c1,-1.4,-3.7,1.3,-29.5,1
CCC(=O)Nc1ccccc1C(=O)OCC(=O)Nc1ccc(S(N)(=O)=O)cc1,0.7,-4.9,0.7,32.7,1
CCOC(=O)CC(=O)CSc1nc2c(sc(=S)n2-c2ccccc2)c(=O)[nH]1,-3.2,3.7,0.3,65.8*,1
CCN(CC)C(=O)CSc1nc2c(sc(=S)n2Cc2ccco2)c(=O)n1-c1ccccc1,11.8,35.9,0.5,52.4*,0.6
O=S(=O)(NCc1cccnc1)c1ccccc1,-10.8,16.2,1.1,-5.4,0.8
COc1cccc(NC(=O)CSc2nnc(Cc3cccs3)n2-c2ccc(C)cc2)c1,5.4,45.4,0.3,65.4*,0.5
CC(C)c1nnc(NC(=O)c2c(O)c3cccc4c3n(c2=O)CCC4)s1,0.7,5.4,0.4,62.6*,0.9
Cc1cc(=O)n2nc(N3CCCC(C(=O)N4CCc5ccccc54)C3)sc2n1 (stereo not given),2.9,21.2,0.4,57.9*,0.8
O=C(NCc1cccnc1)c1cccn2c(=O)c3sccc3nc12,-3.0,76.5*,0.6,42.9,0.2
SMILES,EphB4 ephrin blk,CYP2C19 inh,CYP2C9 act,CYP2C9 inhib,CYP2C19 activ
CCOC(=O)c1cc(NC(=O)N2CCOCC2)c(C)nc1C,0.3,5.1,1,2.9,0.9
CCc1cc(C(=O)O)c(NC(=O)C(c2ccccc2)c2ccccc2)s1,3.8,2.7,0,97.4*,1
NC(=O)C1CCN(C(=O)c2cnn(-c3ccccc3)c2NC(=O)c2ccco2)CC1,-0.6,7.0,1,-2.7,0.9
CCOC(=O)c1cccc(NC(=O)Cn2cnc3c2c(=O)n(C)c(=O)n3C)c1,2.9,35.3,0.3,72.5*,0.6
CC(C(=O)Nc1cccnc1)N1C(=O)c2ccccc2C1=O (stereo not given),-1.7,-0.4,0.9,8.3,1
COC(=O)C1C(c2ccccc2)C(C(=O)N2CCN(C)CC2)C1c1ccccc1 (stereo not given),5.2,18.8,1,-3.3,0.8
O=C(CCCCCN1C(=O)c2ccccc2C1=O)NC1CCCC1,-1.5,77.9*,0.1,88.7*,0.2
CCN1C(=O)c2cccc3c(NC(=O)c4cccc(N5C(=O)CCC5=O)c4)ccc1c23,3.3,-5.3,0.9,9.8,1.1
Cc1nnc(N(C(=O)c2cnccn2)c2ccccc2)s1,-9.0,10.7,1,3.6,0.9
Cc1ccc(N(CC(=O)N2CCN(c3ccc(F)cc3)CC2)S(=O)(=O)c2c(C)nn(C)c2C)cc1,5.8,85.1*,1.6,-60.2,0.1
Cc1cccc(C2CC(c3ccccc3)Nc3nc(N)nn32)c1 (stereo not given),1.9,10.3,0.9,9.2,0.9
C=CCn1c(SCc2c(C)noc2C)nc2cc(C(=O)O)ccc2c1=O,6.3,/,/,/,/
CCn1ccc(C(=O)Nc2ccc(Cl)cn2)n1,-3.8,67.1*,0.6,39.3,0.3
COC(=O)[C@H](CC(C)C)NC(=O)NC1CCCCC1C (stereo not given in full),-3.2,25.4,0.8,23.2,0.7
CCOC(=O)N1CCN(C(=O)c2ccc(C)c(S(=O)(=O)Nc3cccc(C)c3C)c2)CC1,5.2,54.5*,0,97.5*,0.5
Cc1cc(=O)[nH]c(SCc2cccc(Br)c2)n1,3.6,33.4,0.3,74.1*,0.7
CCC(C)NC(=O)c1ccccc1NC(=O)Nc1ccccc1 (stereo not given),1.5,23.7,0.6,35.5,0.8
CCC(c1nnnn1CCc1ccccc1)N(Cc1ccco1)Cc1cc2cc(C)cc(C)c2[nH]c1=O (stereo not given),-1.4,39.0,0.9,11.9,0.6
Cc1cc2c(c(=O)o1)C(C(C)C)C(C#N)=C(N)O2 (stereo not given),-3.4,56.6*,1,0.0,0.4
CSc1nsc(SCc2cnc(C)nc2N)n1,0.0,37.1,1.1,-9.6,0.6
O=C(O)CC1=C(O)C(=O)N(c2ccccc2)C1c1ccc(Cl)cc1 (stereo not given),-0.8,33.2,0.8,16.8,0.7
CCOC(=O)Nc1ccc(S(=O)(=O)Nc2nc(C)cc(C)n2)cc1,4.2,-3.2,1.2,-22.6,1
CCOC(=O)N1CCN(c2c(NCCc3ccc(OCC)c(OCC)c3)c(=O)c2=O)CC1,1.9,4.1,0.9,7.5,1
C=CCOC(=O)C1=C(C)NC(C)=C(C(=O)OCC=C)C1c1ccc(O)cc1,/,99.5*,0,100.4*,0
CCOC(=O)CC1COc2ccccc2N1C(=O)c1ccc(C)cc1 (stereo not given),7.3,27.3,0.5,45.3,0.7
CSCC[C@H](NC(=O)OC(C)(C)C)c1nnc(SCc2cccc(F)c2)o1,1.9,80.0*,0.3,69.0*,0.2
CCc1nnc(NC(=O)c2cccc(S(=O)(=O)N(C)c3ccccc3)c2)s1,-7.0,20.1,0.8,23.5,0.8
O=C1C(NS(=O)(=O)c2cccs2)=C(N2CCN(c3cccc(Cl)c3)CC2)C(=O)c2ccccc21,0.2,51.2*,0.2,77.6*,0.5
Cc1cc2c3nonc3ccc2n1-c1ccccc1,-4.0,18.1,1,-1.3,0.8
